Article PMC4336329 (PLoS ONE, 2015)
Out of some 310,000 compounds screened, about 14,000 (4.5%) showed an effect of 50% or more. The effect is printed as a negative number. What follows is part of a selection rich in strong results, with near analogues and random picks from the rest.

Target: human ether-à-go-go-related gene (hERG) potassium channel (human, UniProt Q12809)
Experiment: primary screen, population patch clamp on CHO cells stably expressing hERG; higher = less effect of the substance
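Note: peak tail current of the secondary pulse compared with the same well before compound.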

human ether-à-go-go-related gene (hERG) potassium channel, sequence (Q12809 whole entry, looked up): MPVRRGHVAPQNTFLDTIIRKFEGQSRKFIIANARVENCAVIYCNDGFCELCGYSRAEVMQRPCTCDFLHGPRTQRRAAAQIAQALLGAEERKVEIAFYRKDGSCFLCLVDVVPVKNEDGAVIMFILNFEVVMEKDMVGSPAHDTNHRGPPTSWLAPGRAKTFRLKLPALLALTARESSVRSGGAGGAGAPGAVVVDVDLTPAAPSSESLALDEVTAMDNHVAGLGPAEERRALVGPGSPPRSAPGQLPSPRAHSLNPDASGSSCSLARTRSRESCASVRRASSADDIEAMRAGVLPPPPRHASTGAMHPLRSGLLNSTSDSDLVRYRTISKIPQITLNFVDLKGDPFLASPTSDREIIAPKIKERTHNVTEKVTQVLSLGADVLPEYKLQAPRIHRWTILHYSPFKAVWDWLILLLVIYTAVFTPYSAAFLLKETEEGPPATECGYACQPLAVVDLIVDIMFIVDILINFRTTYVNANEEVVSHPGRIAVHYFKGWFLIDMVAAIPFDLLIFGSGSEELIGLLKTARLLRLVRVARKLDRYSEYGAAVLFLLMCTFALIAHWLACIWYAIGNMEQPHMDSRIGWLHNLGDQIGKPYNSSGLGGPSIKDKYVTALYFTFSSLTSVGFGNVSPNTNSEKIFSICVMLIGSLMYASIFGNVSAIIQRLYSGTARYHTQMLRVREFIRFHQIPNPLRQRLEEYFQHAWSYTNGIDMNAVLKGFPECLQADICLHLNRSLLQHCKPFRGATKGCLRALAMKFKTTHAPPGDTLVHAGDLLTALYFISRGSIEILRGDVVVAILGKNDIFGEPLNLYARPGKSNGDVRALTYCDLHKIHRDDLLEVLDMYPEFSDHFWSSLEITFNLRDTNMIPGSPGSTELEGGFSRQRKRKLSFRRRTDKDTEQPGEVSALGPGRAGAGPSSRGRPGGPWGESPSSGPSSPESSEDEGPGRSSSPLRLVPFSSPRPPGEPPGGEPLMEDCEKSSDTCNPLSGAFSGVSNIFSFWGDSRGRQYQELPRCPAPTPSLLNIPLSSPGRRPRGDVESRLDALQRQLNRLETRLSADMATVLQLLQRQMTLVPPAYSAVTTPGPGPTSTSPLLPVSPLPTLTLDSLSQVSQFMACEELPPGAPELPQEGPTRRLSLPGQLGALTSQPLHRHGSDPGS

Structure (SMILES)	hERG current change (%, negative = inhibition) at 10uM [%]
O=C(O)CN1c2cccc3cccc(c23)S1(=O)=O	32.4
O=C(COc1cc(Cl)c(Cl)cc1Cl)N1CCN(c2ccccn2)CC1	16
COc1cc(Cl)ccc1OCc1cc(C(=O)NC(C)Cc2cccnc2)no1 (centres unmarked)	-30.7
Cc1cccc(N2CCN(S(=O)(=O)c3cccs3)CC2)c1C	-15.8
COc1ccc(C(=O)NC2CC2)cc1OC1CCN(Cc2ccc(Cl)cc2)CC1	-78.8
CCOC(=O)N1CCN(c2ncnc3c2[nH]c2ccc(OC)cc23)CC1	-44.1
COc1ccccc1N1CCN(C(=O)c2c(-c3c(Cl)cccc3Cl)noc2C)CC1	2.17
Cc1ccc(OCCN2CCN(c3nc(NCc4ccco4)c4ccccc4n3)CC2)cc1	-62.6
COC(=O)c1cccc(NC(=O)c2ccc(OC)c(Cl)c2)c1	-65.3
CN1CCCC(C(=O)c2ccc(Cl)cc2)C1 (centres unmarked)	-23
COc1ccc(/C=N/n2cnc3c([nH]c4ccc(F)cc43)c2=O)cc1CSc1ccccn1	20.6
COc1ccc(CCNC(=O)Cc2cccc(C(F)(F)F)c2)cc1OC	5.75
COc1ccc(-c2ccnc3ncnn23)cc1	-9.61
O=C(O)C(Cc1ccccc1)N1C(=O)c2c(Cl)c(Cl)c(Cl)c(Cl)c2C1=O (centres unmarked)	3
CN(CCCOc1ccccc1Br)Cc1ccccc1	-22.1
CCCCN(C)CCCNC(=O)c1cc(-c2cccnc2)nc2ccccc12	-60.1
CCOC(=O)c1ccccc1NC(=S)N1CCC(N2CCCCC2)CC1	-33.8
Cc1ccc2cc(C=C(C#N)C#N)c(N3CCCCC3)nc2c1	15.3
CCOC(=O)c1cc(C)n(-c2c(C)n(C)n(-c3ccccc3)c2=O)c1C	21.6
CS(=O)(=O)Nc1ccc(S(=O)(=O)N2CCCCCC2)cc1	-65.4
Cc1nn(S(=O)(=O)N2CCOCC2)c(C)c1Br	-0.162
CN(C)CCn1c(C(=O)O)cc2ccccc21.Cl	14.6
O=C(C[n+]1ccc(-c2nnc3n2CCC3)cc1)c1ccc(Cl)c(Cl)c1.[Br-]	-14

Structure (SMILES)	hERG current change (%, negative = inhibition) at 10uM [%]
O=C(Nc1ccc2snnc2c1)N1CCCCC1	11.9
COc1ccc(-c2c[n+]3c4n2CCCCC4=C(c2ccc(Br)cc2)C3)cc1.[Br-]	-75.1
CC(NCC(O)COc1ccccc1)C1COc2ccccc2O1 (centres unmarked)	-46.7
Cc1nc2scc(C)n2c(=O)c1S(=O)(=O)NCCc1ccc(Cl)cc1	7.69
COc1cc(C(=O)OCCCN2CCCN(CCCOC(=O)c3cc(OC)c(OC)c(OC)c3)CC2)cc(OC)c1OC.Cl	-67.8
Cc1noc(C)c1C(=O)Nc1nc2ccc(S(C)(=O)=O)cc2s1	2.86
S=C(NC1CCCCC1)NC1CC2CCC(C1)N2Cc1ccccc1 (centres unmarked)	-33.4
Cc1nc2scc(C)n2c(=O)c1S(=O)(=O)NCC1CCN(Cc2ccc(F)cc2)CC1	-49.7
Cc1ccc(Nc2c(-c3ccco3)nc3ccccn23)cc1	2.78
CCN1CCN(c2c(Cl)cccc2NC(=O)c2cc3ccccc3o2)CC1	-23.4
CN(C)S(=O)(=O)c1ccc(N2CCOCC2)c(C(=O)NCc2ccc3c(c2)OCO3)c1	-14.7
CC(C)CN1CCN(Cc2ccc(Oc3ncccn3)cc2)CC1CCO (centres unmarked)	-28.5
COc1ccc(OC)c(CCNC(=O)C(C)n2nc(C)c3c(C)n(-c4ccccc4)nc3c2=O)c1 (centres unmarked)	-0.756
O=C(NCC1CC1)c1cc(-c2ccccc2)nn1CC1CC(c2cccnc2)=NO1 (centres unmarked)	-25
COc1ccc(S(=O)(=O)N2CCOCC2)cc1NC(=O)COc1ccccc1OC	22.3
COc1ccc(CN2CCC(n3nccc3NC(=O)CCCc3ccccc3)CC2)cc1C	-93.3
Clc1ccc(/C=N/N2CCCCC2)cc1	7.36
CCCNC(=O)COc1coc(CN2CCN(C(=O)c3ccco3)CC2)cc1=O	3.56
COc1cc(/C=N/Nc2ccc(F)cc2F)cc(OC)c1O	-2.17
O=C(c1ccco1)N1CCN(C(=O)C2CC(c3ccc(Cl)cc3)=NO2)CC1 (centres unmarked)	-76.2
CN(Cc1cccs1)C(=O)c1ccc(S(=O)(=O)N2CCCCC2)cc1	-18.8
Cc1cc(C)c2c(CN3CCCCC3)cc(=O)oc2c1	10.7
Cc1ccccc1Cn1c2ccccc2c2cnn(CC(=O)NCCCN3CCOCC3)c(=O)c21	-18.6

Structure (SMILES)	hERG current change (%, negative = inhibition) at 10uM [%]
COc1ccc(NC(=O)c2ccc(CN3CCN(c4ccccc4)CC3)cc2)cc1	-9.47
COc1ccc(CN2CCN(c3ncccn3)CC2)c(C)c1C	-35.9
CC(NC(=O)CN1c2cccc3cccc(c23)S1(=O)=O)c1ccc(S(N)(=O)=O)cc1 (centres unmarked)	-25.1
Cc1cccc2c(=O)oc(-c3ccccc3Cl)nc12	14.2
CCOC(=O)C1(C(F)(F)F)N=C(N(C)C)OC(N(C)C)=N1	5.29
O=C(CN1CCC(c2nc3ccccc3[nH]2)CC1)Nc1ccc2c(c1)OCO2	-53.1
COc1cc2ncnc(NCc3ccc(F)cc3)c2cc1OC	-52.5
O=C(Cc1ccc(Br)cc1)N1CCOCC1	13.6
C=CCNC(=O)COC(=O)CCC(=O)c1cccs1	1.42
COc1ccc(CNC(=O)Cn2ncn3cccc3c2=O)cc1	3.12
COc1ccccc1NS(=O)(=O)c1cc(C(=O)NCC2CCCO2)ccc1C (centres unmarked)	-36.8
COc1cc(CNCCO)cc(Br)c1OCc1cccs1.Cl	-8.81
O=C1CN(C(=O)COc2ccc(F)cc2Cl)c2ccccc2N1	-19.5
COc1ccc(NC(=O)N2CCN(c3ccc([N+](=O)[O-])cc3)CC2)cc1	-36.9
Cc1cccn2c(=O)c3cc(C(=O)N4CCN(Cc5ccccc5)CC4)sc3nc12	-79.7
CCN1CCN(C(=O)c2ccccc2N(C)S(=O)(=O)c2ccc(C)cc2)CC1	2.03
Cc1cccc(-n2ncc3c(NCc4ccccc4)ncnc32)c1	12
Cn1c(SCC(=O)Nc2ccc(Cl)cc2F)nnc1-c1ccco1	-59.4
O=C(CSc1nccc(=O)[nH]1)N1N=C2/C(=C/c3ccco3)CCCC2C1c1ccco1 (centres unmarked)	17.4
Cn1c(SCC(=O)Nc2nc3ccccc3s2)nnc1-c1ccccc1	10.3
Cc1cc(C)n2nnnc2n1	18.5
Br.Cc1cccc(N2C(=O)SC(SC(=Nc3ccccc3)Nc3ccccc3)C2=O)c1 (centres unmarked)	15.3
CN(Cc1cccc(C(F)(F)F)c1)C(=O)C1CCC(=O)N(CC2CCCCC2)C1 (centres unmarked)	-6.77

Structure (SMILES)	hERG current change (%, negative = inhibition) at 10uM [%]
O=C(NCc1ccco1)/C(=C\c1cccnc1)NC(=O)c1ccccc1F	-51.1
CC1Cc2ccccc2N1S(=O)(=O)c1cccc(C(=O)NCc2ccccn2)c1 (centres unmarked)	-67.6
Cc1c(Cl)cccc1NC(=O)CSc1nc2ncc(Cl)cc2[nH]1	17.7
O=Cc1cn(Cc2ccc(Br)cc2)c2ccccc12	15
CCN1CCCC1CN(Cc1cc2cc(OC)ccc2[nH]c1=O)C(=O)NCc1ccccc1 (centres unmarked)	-46.4
Clc1cccc(Cl)c1OCCCCN1CCCCC1.O=C(O)C(=O)O	-40.8
O=C1c2ccccc2C(=O)c2c1cccc2N1CCCC1	-14.3
CCN(CC(=O)Nc1ccc(N2CCOCC2)cc1)C(=O)Cc1ccccc1	3.76
C1CCc2c(nc3nnnn3c2N2CCOCC2)C1	-3.03
O=C(COc1ccc(Cl)cc1)Nc1ccc(NC(=O)c2ccco2)cc1	13.4
CC(NC(=O)c1nn(C)c(=O)c2ccccc12)c1ccc(F)cc1 (centres unmarked)	-3.84
CC(C)N(CCCNC(=O)c1nn(C)c2c1CS(=O)(=O)c1ccccc1-2)Cc1ccccc1	-34.5
COC(=O)C1CCN(Cc2ccc(OCCCN3CCN(c4ccc([N+](=O)[O-])cc4)CC3)cc2)CC1	-73.7
CCOC(=O)c1cc(C)[nH]c(=S)c1C#N	-23.4
O=C(NCCN1CCOCC1)c1cc(Sc2ccccc2Cl)nc2ccccc12	-27.1
CC(C)OP(=O)(OC(C)C)C(NC(=O)c1ccccc1Br)C(N)=O (centres unmarked)	3.63
COCCn1c(-c2ccc(F)cc2)nc2cccnc21	12.1
C=CCN1C(=O)NC(=O)/C(=C/c2cc3c4c(c2)CCCN4CCC3)C1=O	-10.2
S=C(NCc1ccccc1)Nc1ccc(Cl)cc1	-25.1
CSc1nc(N)nc(SCCS(=O)(=O)c2ccc(Cl)cc2)c1C#N	-3.5
